Source: article PMC5540273 (PLoS ONE, 2017)

Legend:
Conditions in all cases: concentration: 1 μM,replicates: in singlicate; n = 1
CDC2L2 = test system: CDC2L2
CDC2L5 = test system: T1, CDC2L5
T1 construct: gene CDK13

CDK11 = test system: T2, CDK11
T2 construct: gene CDK19

CDK2 = test system: CDK2
CDK3 = test system: CDK3
CDK4-cyclinD1 = test system: CDK4-cyclinD1
CDK4-cyclinD3 = test system: CDK4-cyclinD3
CDK4 = test system: CDK4
CDK5 = test system: CDK5
CDK7 = test system: CDK7
CDK8 = test system: CDK8
CDK9 = test system: CDK9
CDKL1 = test system: CDKL1
CDKL2 = test system: CDKL2
CDKL3 = test system: CDKL3
CDKL5 = test system: CDKL5
CHEK1 = test system: CHEK1
CHEK2 = test system: CHEK2
CIT = test system: CIT
CLK1 = test system: CLK1
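Further: KINOMEscan kinase panel screen.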

Row | Structure (SMILES) | %Inh (CDC2L2) | %Inh (CDC2L5) | %Inh (CDK11) | %Inh (CDK2) | %Inh (CDK3) | %Inh (CDK4-cyclinD1) | %Inh (CDK4-cyclinD3) | %Inh (CDK4) | %Inh (CDK5) | %Inh (CDK7) | %Inh (CDK8) | %Inh (CDK9) | %Inh (CDKL1) | %Inh (CDKL2) | %Inh (CDKL3) | %Inh (CDKL5) | %Inh (CHEK1) | %Inh (CHEK2) | %Inh (CIT) | %Inh (CLK1)
1 | C[C@@H](Oc1cc(-n2cnc3ccc(-c4ccncc4)cc32)sc1C(N)=O)c1ccccc1Cl [GSK483724] | 7% | 0% | 73% | 30% | 36% | 0% | 0% | 27% | 1% | 0% | 57% | 3% | 16% | 78% | 32% | 0% | 0% | 0% | 98.8% | 98.2%
2 | CN(c1ccccc1CNc1nc(Nc2ccc3c(c2)CC(=O)N3)ncc1C(F)(F)F)S(C)(=O)=O | 0% | 0% | 0% | 58% | 55% | 0% | 34% | 0% | 83% | 67% | 0% | 40% | 13% | 8% | 0% | 0% | 0% | 0% | 10% | 95%
3 | COc1cc2ncn(-c3cc(OCC4CCCCC4)c(C(N)=O)s3)c2cc1OC [GSK204559] | 6% | 0% | 12% | 0% | 21% | 0% | 0% | 8% | 0% | 86% | 5% | 0% | 0% | 1% | 0% | 0% | 0% | 0% | 10% | 35%
4 | Cc1ccc2c(-c3ccnc(Nc4ccc(C(F)(F)F)cc4)n3)cnn2n1 [GW819776] | 0% | 0% | 0% | 15% | 13% | 0% | 0% | 16% | 0% | 47% | 36% | 23% | 39% | 69% | 77% | 61% | 0% | 0% | 19% | 83%
5 | Cl.Cl.NC[C@H](CC1CCCCC1)NC(=O)c1ccc(-c2ccnc3[nH]ccc23)s1 [GSK1581428] | 0% | 0% | 4% | 11% | 0% | 0% | 23% | 25% | 0% | 94.6% | 11% | 39% | 23% | 51% | 89% | 44% | 96.8% | 27% | 99% | 85%
6 | Cl.Nc1n[nH]c2cc(-c3ccccn3)ccc12 [GSK2189892] | 23% | 0% | 2% | 0% | 0% | 0% | 0% | 0% | 0% | 0% | 13% | 7% | 4% | 24% | 0% | 0% | 18% | 0% | 25% | 23%
7 | Cc1ccn2nc(-c3ccc(F)cc3)c(-c3ccncc3)c2c1.Cl [GW457859] | 24% | 0% | 1% | 0% | 2% | 18% | 0% | 50% | 0% | 47% | 12% | 0% | 23% | 28% | 0% | 0% | 0% | 43% | 100% | 22%
8 | FC(F)(F)c1cc(Br)cc(Nc2nccc(-c3cnn4ncccc34)n2)c1 [GW810578] | 7% | 0% | 0% | 39% | 73% | 16% | 52% | 8% | 37% | 98.9% | 2% | 97.8% | 47% | 96.2% | 97.4% | 95.3% | 0% | 17% | 6% | 99.2%
9 | CSc1nccc(-c2c(-c3ccc(F)cc3)ncn2CCCN2CCOCC2)n1.Cl [SB-217146] | 0% | 0% | 0% | 0% | 0% | 0% | 0% | 16% | 0% | 12% | 1% | 0% | 36% | 10% | 0% | 11% | 0% | 0% | 0% | 0%
10 | O=C1NCCc2[nH]c(-c3ccncc3)cc21 | 0% | 38% | 22% | 1% | 13% | 21% | 36% | 27% | 29% | 71% | 19% | 97.9% | 5% | 7% | 2% | 29% | 0% | 31% | 99.7% | 99.5%
11 | CS(=O)c1ccc(-c2coc3ccc(-c4n[nH]c(=O)o4)cc23)cc1 (stereo not shown) | 0% | 36% | 96.9% | 0% | 4% | 0% | 0% | 10% | 0% | 38% | 91.1% | 0% | 10% | 0% | 12% | 0% | 0% | 42% | 0% | 20%
12 | O=C(Nc1n[nH]c2cc(-c3ccco3)ccc12)C1CC1 [SB-737447] | 7% | 19% | 0% | 49% | 7% | 0% | 6% | 5% | 11% | 38% | 0% | 11% | 29% | 86% | 0% | 0% | 0% | 16% | 1% | 28%
13 | COc1cccc(C2=C(Nc3cccc(Cl)c3)C(=O)NC2=O)c1 [SB-341556] | 0% | 0% | 0% | 7% | 4% | 0% | 14% | 0% | 0% | 14% | 0% | 0% | 18% | 12% | 0% | 0% | 14% | 0% | 0% | 69%
14 | O=C(NOCC1CC1)c1cc(Br)c(F)c(F)c1Nc1ccc(I)cc1Cl | 0% | 0% | 0% | 0% | 14% | 0% | 17% | 14% | 0% | 0% | 0% | 0% | 8% | 0% | 0% | 0% | 0% | 0% | 0% | 0%
15 | Cc1n[nH]c2cc(Nc3ccnc(Nc4cccc(CN5CCOCC5)c4)n3)ccc12 [GW682569] | 24% | 0% | 19% | 0% | 5% | 0% | 0% | 31% | 0% | 0% | 35% | 4% | 2% | 17% | 0% | 0% | 0% | 27% | 35% | 29%
16 | O=C(Nc1cccc(C(F)(F)F)c1)c1cccc(Oc2ccc3nccn3n2)c1 | 3% | 0% | 0% | 11% | 22% | 18% | 19% | 0% | 0% | 0% | 0% | 0% | 14% | 18% | 0% | 3% | 0% | 0% | 13% | 7%
17 | CC(C)S(=O)(=O)N1CCN(Cc2ccc3c(c2)nc(NC(=O)c2ccsc2)n3C[C@H](O)c2ccccc2)CC1 [GW635815] | 4% | 0% | 6% | 0% | 25% | 0% | 0% | 42% | 0% | 8% | 15% | 0% | 8% | 6% | 0% | 0% | 0% | 32% | 98.4% | 98.5%
